Measurements taken from PubChem BioAssay AID504444 (National Center for Advancing Translational Sciences (NCATS), 2011).
Hit rate of the full screen: of about 360,000 compounds, about 7,500 (2.1%) were called active. Not shown: some 20% with an inconclusive outcome. Calls come from the whole dose curve; as a rule, active = well fitted inhibition curve with a large enough effect; inconclusive = small, poorly fitted or top-dose-only effect, or effect the other way; inactive = flat fitted curve, though single readings scatter. The full list was thinned out, with actives kept by preference.

Assay: Nrf2 qHTS screen for inhibitors; note: nearly all actives have a fitted effect of over 60% in size
Details: A549 ARE-Fluc reporter, luciferase luminescence, 18-24 h; series mostly up to 46 µM; activity change, negative = inhibition: at the top concentration
Procedure, shortened: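 Cells were seeded and rested 2 h, then exposed to compounds for 18-24 h. CellTiter-Fluor was read first as a viability measure. BugLite was added 15 min before the final luminescent read of ARE-luciferase activity in A549 cells.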
% is set by controls: 0 for no effect and ±100 for the full control effect; potency is the fitted concentration of half-maximal effect.

Compound	Potency	activity change, negative = inhibition
O=C(Nc1ccc(C(=O)N2CCOCC2)cc1)Nc1cccc(C(F)(F)F)c1		-28.3% (inactive)
COc1ccc(C(=O)COC(=O)c2ccc([N+](=O)[O-])s2)cc1OC		10.6% (inactive)
O=C(Cc1c(F)cccc1Cl)Nc1ncc([N+](=O)[O-])s1	16.4 µM (active)	
Cc1ccc(OCCNC(=O)c2cccc(S(=O)(=O)N3CCN(Cc4ccccc4)CC3)c2)cc1	11.6 µM (active)	
O=C1C=C(c2cccc(Cl)c2O)C[C@@H](c2ccc(F)cc2)C1		7.99% (inactive)
Cc1sc2ncn(CC(=O)N3CCN(c4ccc(F)cc4)CC3)c(=O)c2c1S(=O)(=O)N1CCN(c2ncccn2)CC1		-18% (inactive)
Cc1nc2ccc(S(=O)(=O)N(CC(=O)Nc3ccc(F)cc3)Cc3ccccc3)cc2s1		11% (inactive)
COCCNC(=O)c1ccc(N2CCC3(CC2)OCCO3)c([N+](=O)[O-])c1		-5.47% (inactive)
Cc1ccc(N2CCN(C3=NC(=O)/C(=C\c4cccs4)S3)CC2)cc1		-1.2% (inactive)
COC(=O)CSc1nc2ccccc2c(=O)n1Cc1ccccc1		4.16% (inactive)
CCc1c(SCCC(=O)O)nc2ccccc2c1C		-7.59% (inactive)
CCc1ccc(Oc2coc3cc(O)ccc3c2=O)cc1	7.31 µM (active)	
O=C(c1cccs1)c1cn(CCOc2ccc(Cl)cc2)c2ccccc12		-11% (inactive)
Cc1ccc2[nH]c(C)c(CCNC(=O)NC3CCCCC3)c2c1	20.6 µM (active)	
Cc1cccc(C(C)C)c1NC(=O)C(NS(=O)(=O)c1cccc2nsnc12)c1ccccc1 (centres undefined)		4.2% (inactive)
CCN(CC)S(=O)(=O)c1ccc(Cl)c(NC(=O)c2ccncc2)c1		-11.1% (inactive)
CC(C)N(C(=O)COC(=O)c1ccccc1C(=O)N1CCN(c2ccc(F)cc2)CC1)C(C)C		-8.91% (inactive)
NS(=O)(=O)c1ccc(CCNC(=O)NC2CCCCC2)cc1		2.98% (inactive)
COc1ccc(C(=O)OCC(=O)c2ccc(C)c(S(=O)(=O)N3CCOCC3)c2)cc1OC	20.6 µM (active)	
Cc1ccccc1C(=O)OC1OC(=O)C(Cl)=C1Nc1ccccc1 (centres undefined)	8.2 µM (active)	
CC(C)c1ccc(-c2noc(C3CCCN(S(C)(=O)=O)C3)n2)cc1 (centres undefined)		0.129% (inactive)
CC1CC(C)CN(CC(=O)N2c3ccccc3CCc3ccccc32)C1 (centres undefined)		11.5% (inactive)

Compound	Potency	activity change, negative = inhibition
Cc1sc(C2C(C#N)=C(N)N(c3cccc(Cl)c3)C3=C2C(=O)CCC3)cc1CN1CCOCC1 (centres undefined)		24.2% (inactive)
COc1ccc(Oc2coc3cc(OC(=O)c4cncc(Br)c4)ccc3c2=O)cc1		-23.2% (inactive)
CNC(=O)c1sc(Nc2ccc(OCc3ccccc3)cc2)nc1C	20.6 µM (active)	
O=C(CC1SC(=Nc2ccccc2)N(Cc2ccccn2)C1=O)Nc1cccc(Cl)c1 (centres undefined)	25.9 µM (active)	
CC(=O)c1ccc(N2CCN(C(=O)c3ccc(Cl)c(S(=O)(=O)NC4CC4)c3)CC2)c(F)c1		-4.28% (inactive)
O=C1OC(OC(=O)c2ccccc2Br)C(N2CCOCC2)=C1Cl (centres undefined)		-22.5% (inactive)
CCn1c(C(=O)Nc2cc(Cl)ccc2C)cc2sc(Cl)cc21		-1.64% (inactive)
CCn1c2ccccc2c2nnc(N3CCN(c4cc(C)ccc4C)CC3)nc21	20.6 µM (active)	
COc1ccc(CNC(=O)CS(=O)Cc2nc(-c3cccc(C)c3)oc2C)cc1 (centres undefined)		-4.99% (inactive)
COc1cc(OC)cc(-c2c(-c3cccs3)c3cc(-c4ccc(OC)nc4)ccc3n2C)c1		-22.5% (inactive)
CN(C)CCNC(=O)Nc1cccc(Cl)c1Cl		-2.8% (inactive)
O=C(c1cc(C(=O)N2CCN(c3ccc(F)cc3)CC2)cc([N+](=O)[O-])c1)N1CCN(c2ccc(F)cc2)CC1	18.4 µM (active)	
COc1cccc(CNc2nc(C(F)(F)F)nc3ccccc23)c1	23.1 µM (active)	
COc1ccc(S(=O)(=O)N2CCOCC2)cc1NC(=O)Cc1c(F)cccc1Cl		-7.15% (inactive)
CCN(C[C@H]1N[C@@](Cc2ccccc2)(C(=O)OC)[C@H]2C(=O)N(Cc3ccccc3)C(=O)[C@@H]12)C(=O)c1ccc(C)cc1		-0.16% (inactive)
Cc1oc2ncnc(N3CCCCC3)c2c1C(=O)N1CCN(c2cccc(Cl)c2)CC1		5.11% (inactive)
COc1ccccc1N1CCN(c2ccc(=O)n(CC(=O)NCc3ccc(OC(C)C)cc3)n2)CC1		-22.3% (inactive)
CCOC(=O)c1c(C)oc2nc(C)nc(N(CC(C)C)CC(C)C)c12		-23.4% (inactive)
Cc1ccccc1C(=O)O		-0.366% (inactive)
CN(C)c1ccc(C(=O)NCC(=O)OC(C(=O)Nc2cc(C(F)(F)F)ccc2Cl)c2ccccc2)cc1 (centres undefined)		6.05% (inactive)
CCOC(=O)c1c(-c2ccccc2)oc2cc(Br)c(O)cc12		0.301% (inactive)
NC(=O)C1(Nc2ccc([N+](=O)[O-])cc2)CCCC1		-7.2% (inactive)
